Assay results published in the supplement of paper PMC10849652.
Of roughly 7,900 targets only a part is listed; those with a hit were picked by preference. About 0.6% of all pairs of compound and target were hits.

molecular target: AAGAB (UniProt Q6PD74); assay: log2 fold change, soluble protein after heating vs DMSO (PISA); higher = thermal stabilisation; K562 cells, 10 uM, 30 min; active = over 0.2 and 3.5 SD of the protein, either way, in both replicates (recomputed)
Method in brief: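 K562 cells (2×10^6 cells/mL) were treated with 10 μM compound for 30 min, and aliquots were heated for 3 min over 48°C-58°C. Pooled aliquots were extracted in PBS with 0.5% NP-40 at 4°C, and the supernatant after 21,000xg for 90 min was measured by TMTpro 16plex LC-MS/MS with channel sums equalised. Reported thermal stability, relative to control samples and from duplicates, is a log2 fold change.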

AAGAB, sequence (Q6PD74 whole entry, looked up): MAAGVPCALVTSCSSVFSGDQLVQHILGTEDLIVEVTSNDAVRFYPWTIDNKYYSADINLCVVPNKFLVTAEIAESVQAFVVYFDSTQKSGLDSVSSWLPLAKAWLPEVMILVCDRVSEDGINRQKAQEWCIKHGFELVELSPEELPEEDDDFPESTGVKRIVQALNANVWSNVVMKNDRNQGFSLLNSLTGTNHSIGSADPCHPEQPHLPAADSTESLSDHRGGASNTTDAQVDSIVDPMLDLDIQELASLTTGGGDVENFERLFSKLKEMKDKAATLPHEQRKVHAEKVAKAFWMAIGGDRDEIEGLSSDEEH

log2 fold change, inactive:
Cc1ccc(Sc2cncc3sc(C(N)=O)cc23)cc1 -0.012, CCn1c(C(=O)N(C2CC2)C2CC2)cc2c3c(ncn3C)c(Nc3cc(C)n(C)n3)nc21 0.073, Cc1ccc(NC(=O)c2ccc(CN3CC[C@H](N(C)C)C3)c(C(F)(F)F)c2)cc1Nc1nccc(-c2cncnc2)n1 [bafetinib] -0.046, CCCCN(Cc1ccc(C(=O)NO)cc1)C(=O)Nc1ccccc1 [Nexturastat A] 0.109, Cc1cccc(-c2[nH]c(C(C)(C)C)nc2-c2ccc3nccnc3c2)n1 -0.036, C#Cc1cccc(Nc2ncnc3cc(OCCOC)c(OCCOC)cc23)c1 [erlotinib] 0.251, CC[C@H](C)n1cc(C)c2c(C(=O)NCc3c(C)cc(C)[nH]c3=O)cc(-c3ccc(N4CCNCC4)nc3)cc21 0.058, C[C@@H]1COCCN1c1cc(C2(S(C)(=O)=O)CC2)nc(-c2cccc3[nH]ccc23)n1 -0.035, CC1=C(C(=O)Nc2cc3cn[nH]c3cc2F)C(c2ccc(C(F)(F)F)cc2)CC(=O)N1 (stereo unspecified) -0.004, O=C(CCCCCCC(=O)Nc1ccccc1)NO [vorinostat] -0.009, Oc1cc(-c2nc(-c3ccccc3)[nH]c2-c2ccncc2)ccc1Cl 0.066, NCC(=O)Nc1ccc(-n2nc(C(F)(F)F)cc2-c2ccc3c(ccc4ccccc43)c2)cc1 -0.011, CC[C@@H]1C(=O)N(C)c2cnc(Nc3ccc(C(=O)NC4CCN(C)CC4)cc3OC)nc2N1C1CCCC1 -0.106, NC(=O)c1cnc(N[C@@H]2CCCC[C@@H]2N)nc1Nc1cccc(-n2nccn2)c1 -0.028, Fc1ccc(Cl)cc1-c1nc(Nc2ccncc2)c2nccnc2n1 0.079, CS(=O)(=O)c1ccc(-c2cnc(N)c(C(=O)Nc3ccccc3)n2)cc1 0.097, CN(C)CC(=O)Nc1ccc2[nH]c(=O)c3ccccc3c2c1 0.021, COc1ccc(Cn2ccc3ccc(C(=O)NO)cc32)cc1 -0.017, C[C@@H](Oc1cc(-c2cnn(C3CCNCC3)c2)cnc1N)c1c(Cl)ccc(F)c1Cl [crizotinib] -0.134, CS(=O)(=O)CCNCc1ccc(-c2ccc3ncnc(Nc4ccc(OCc5cccc(F)c5)c(Cl)c4)c3c2)o1 [lapatinib] -0.038, Cn1cncc1[C@@](N)(c1ccc(Cl)cc1)c1ccc2c(c1)c(-c1cccc(Cl)c1)cc(=O)n2C [tipifarnib] -0.031, COc1cc2nc(-c3cc(F)ccc3O)nc(N[C@@H]3CNC[C@H]3C(C)(C)O)c2cc1OC -0.064, CC[C@H](C)[C@H](NC(=O)[C@H]([C@@H](C)CC)N(C)C(C)=O)C(=O)N[C@H](C(=O)N[C@@H](CC(C)C)C(=O)[C@@]1(C)CO1)[C@@H](C)O [epoxomicin] 0.006, Nc1ccccc1NC(=O)c1ccc(CNC(=O)OCc2cccnc2)cc1 [entinostat] 0.004, CCN(CC)Cc1ccc2cc(COC(=O)Nc3ccc(C(=O)NO)cc3)ccc2c1 [givinostat] -0.004, CC(C)N(C[C@H]1O[C@@H](n2cnc3c(N)ncnc32)[C@H](O)[C@@H]1O)[C@H]1C[C@@H](CCc2nc3cc(C(C)(C)C)ccc3[nH]2)C1 [pinometostat] 0.147, CN1CCN(c2nc(C3=C(c4c[nH]c5ccccc45)C(=O)NC3=O)c3ccccc3n2)CC1 [sotrastaurin] 0.007, Cn1cc(-c2ccc3c(c2)CCN3C(=O)Cc2cccc(C(F)(F)F)c2)c2c(N)ncnc21 -0.197, CCCS(=O)(=O)Nc1ccc(F)c(C(=O)c2c[nH]c3ncc(Cl)cc23)c1F 0.144, NC1(Cc2ccc(Cl)cc2)CCN(c2ncnc3[nH]ccc23)CC1 0.054

log2 fold change, active:
CC[C@@H]1C(=O)N(C)c2cnc(Nc3ccc(C(=O)N[C@H]4CC[C@H](N5CCN(CC6CC6)CC5)CC4)cc3OC)nc2N1C(C)C [volasertib] -0.551
